Results on three compounds are retold here after PubChem BioAssay (EPA / NIEHS).

Common to all, as to details: mRNA level, 48 h; actives raise or lower the signal
Read-out in experiment [1]: CYP4A11 (gene 1579)
The experiment can be described thus: LTEA_HepaRG_CYP4A11: Life Technologies and Expression Analysis (LTEA) Assay for CYP4A11 using HepaRG (AID 2283486). In outline:
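Readout is CYP4A11 mRNA induction or suppression (qRT-PCR, ACTB/GAPDH/POLR2A normalization) in human HepaRG cells after 48 h chemical treatment, concentrations to 100 uM in 0.5% DMSO, fitted bidirectionally against vehicle.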

Read-out in experiment [2]: Cytochrome P450 3A4 (Homo sapiens) (UniProt P08684)
Description: LTEA_HepaRG_CYP3A4: Life Technologies and Expression Analysis (LTEA) Assay for CYP3A4 using HepaRG (AID 2283487). In outline:
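Differentiated HepaRG cells in serum-free induction medium exposed in duplicate for 48 h to 8 half-log concentrations up to 100 uM in 0.5% DMSO. CYP3A4 mRNA measured by qRT-PCR normalized to ACTB, GAPDH and POLR2A; bidirectional fit versus DMSO.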

Read-out in experiment [3]: DNA damage-inducible transcript 3 (DDIT3), DDIT3 (gene 1649)
Description: LTEA_HepaRG_DDIT3: Life Technologies and Expression Analysis (LTEA) Assay for DNA damage-inducible transcript 3 (DDIT3) using HepaRG (AID 2283488). The gist of the method:
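HepaRG plated 48 h, switched to serum-free induction medium, dosed 48 h (100 uM top, half-log, 8 pts, 0.5% DMSO, n=2); RNA isolated; DDIT3 by qRT-PCR; bidirectional curve fit vs DMSO.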

Read-out in experiment [4]: Pro-epidermal growth factor (Homo sapiens) (UniProt P01133)
Description: LTEA_HepaRG_EGF: Life Technologies and Expression Analysis (LTEA) Assay for Epidermal growth factor (EGF) using HepaRG (AID 2283489). In outline: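 EGF expression changes in human HepaRG cells are scored by bidirectional fitting relative to 0.5% DMSO controls. Chemicals are tested at eight half-log concentrations up to 100 uM for 48 h in serum-free induction medium.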

Read-out in experiment [5]: Early growth response protein 1 (EGR1) transcription factor, EGR1 (gene 1958)
The experiment can be described thus: LTEA_HepaRG_EGR1: Life Technologies and Expression Analysis (LTEA) Assay for Early growth response protein 1 (EGR1) transcription factor using HepaRG (AID 2283490). In outline:
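Read-out is EGR1 mRNA level by qRT-PCR, normalized to three housekeeping genes and analysed for gain or loss of signal against 0.5% DMSO. Source cells: human HepaRG, treated 48 h at up to 100 uM in half-log dilutions.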

Read-out in experiment [6]: Ezrin (EZR), EZR (gene 7430)
Description: LTEA_HepaRG_EZR: Life Technologies and Expression Analysis (LTEA) Assay for Ezrin (EZR) using HepaRG (AID 2283491). The gist of the method:
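Differentiated human HepaRG cells, 48 h after plating, were exposed in serum-free induction medium for 48 hours to eight half-log concentrations up to 100 uM in 0.5% DMSO. EZR mRNA was measured by TaqMan qRT-PCR, normalized to ACTB, GAPDH and POLR2A, and fitted bidirectionally against DMSO.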

Read-out in experiment [7]: Cytochrome P450 3A7 (Homo sapiens) (UniProt P24462)
Description: LTEA_HepaRG_CYP3A7: Life Technologies and Expression Analysis (LTEA) Assay for CYP3A7 using HepaRG (AID 2283492). In outline: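 Cells were thawed, plated, cultured 48 h, then treated for a further 48 h with chemicals (eight-point half-log series from 100 uM, 0.5% DMSO). RNA was isolated and CYP3A7 expression quantified by qRT-PCR normalised to ACTB, GAPDH and POLR2A.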

Read-out in experiment [8]: CYP3A5 (gene 1577)
The experiment can be described thus: LTEA_HepaRG_CYP3A5: Life Technologies and Expression Analysis (LTEA) Assay for CYP3A5 using HepaRG (AID 2283493). The gist of the method:
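HepaRG plated 48 h, switched to serum-free induction medium, chemicals added 48 h (max 100 uM, half-log, 0.5% DMSO). RNA isolated; CYP3A5 by TaqMan qRT-PCR. Gain/loss vs DMSO.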

Read-out in experiment [9]: Fatty Acid-Binding Protein 1 (FABP1), FABP1 (gene 2168)
The experiment can be described thus: LTEA_HepaRG_FABP1: Life Technologies and Expression Analysis (LTEA) Assay for Fatty Acid-Binding Protein 1 (FABP1) using HepaRG (AID 2283494). The gist of the method:
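HepaRG, 48 h post-plating switched to serum-free induction medium, then dosed 48 h (duplicate, 8 pts, ≤100 uM, 0.5% DMSO). RNA → Fluidigm TaqMan qRT-PCR, FABP1 normed to ACTB/GAPDH/POLR2A. Bidirectional curve fit vs DMSO.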

Read-out in experiment [10]: Cytochrome P450 4A22 (Homo sapiens) (UniProt Q5TCH4)
Description: LTEA_HepaRG_CYP4A22: Life Technologies and Expression Analysis (LTEA) Assay for Cytochrome P450 4A22 (CYP4A22) using HepaRG (AID 2283495). In outline: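 Cryopreserved HepaRG cells, plated and cultured 48 h, then switched to serum-free induction medium and treated 48 h (duplicates, up to 100 uM, half-log steps, 0.5% DMSO). Expression change of CYP4A22 was fitted bidirectionally against vehicle.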

Read-out in experiment [11]: Cytochrome P450 7A1 (Homo sapiens) (UniProt P22680)
The experiment can be described thus: LTEA_HepaRG_CYP7A1: Life Technologies and Expression Analysis (LTEA) Assay for Cytochrome P450 7A1 (CYP7A1) using HepaRG (AID 2283496). The gist of the method:
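HepaRG cells plated 48 h, then switched to serum-free induction medium and exposed in duplicate for 48 h to 8-point half-log series from 100 uM in 0.5% DMSO. CYP7A1 mRNA by qRT-PCR (TaqMan), normalized to ACTB/GAPDH/POLR2A; bidirectional fit versus DMSO.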

Read-out in experiment [12]: Glutathione S-Transferase (GSTA2), GSTA2 (gene 2939)
Description: LTEA_HepaRG_GSTA2: Life Technologies and Expression Analysis (LTEA) Assay for Glutathione S-Transferase (GSTA2) using HepaRG (AID 2283497). In outline: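 HepaRG, 48 h dosing, 8-pt half-log CRC from 100 uM, 0.5% DMSO vehicle, n=2; RNA → Fluidigm TaqMan qRT-PCR; GSTA2 vs ACTB/GAPDH/POLR2A; gain/loss fit vs DMSO.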

Read-out in experiment [13]: growth arrest and DNA damage 45 (GADD45G), GADD45G (gene 10912)
The experiment can be described thus: LTEA_HepaRG_GADD45G: Life Technologies and Expression Analysis (LTEA) Assay for growth arrest and DNA damage 45 (GADD45G) using HepaRG (AID 2283499). In outline: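 Human hepatic HepaRG line treated 48 h with chemicals (eight concentrations, half-log steps from 100 uM); transcript induction or repression of GADD45G scored by qRT-PCR versus DMSO vehicle.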

Read-out in experiment [14]: Glutamate-cysteine ligase regulatory (GCLM), GCLM (gene 2730)
The experiment can be described thus: LTEA_HepaRG_GCLM: Life Technologies and Expression Analysis (LTEA) Assay for Glutamate-cysteine ligase regulatory (GCLM) using HepaRG (AID 2283500). The gist of the method: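 Cells were plated, cultured 48 h, switched to serum-free induction medium, then dosed in duplicate for 48 h at eight half-log concentrations up to 100 uM. RNA was then profiled by qRT-PCR; gain or loss versus DMSO was fitted.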

Read-out in experiment [15]: Heat shock 70 kDa protein 1 (HSPA1A), gene 3303
Description: LTEA_HepaRG_HSPA1A: Life Technologies and Expression Analysis (LTEA) Assay for Heat shock 70 kDa protein 1 (HSPA1A) using HepaRG (AID 2283502). In outline:
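Readout is HSPA1A transcript level by microfluidic qRT-PCR, normalized to three housekeeping genes and analysed for gain or loss of signal relative to 0.5% DMSO. Human HepaRG cultures received test chemicals for 48 h at up to 100 uM.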

Read-out in experiment [16]: Hypoxia-inducible factor 1-alpha (Homo sapiens) (UniProt Q16665)
The experiment can be described thus: LTEA_HepaRG_HIF1A: Life Technologies and Expression Analysis (LTEA) Assay for Hypoxia-inducible factor 1 (HIF1A) Trancription factor using HepaRG (AID 2283503). In outline:
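Differentiated HepaRG cells in serum-free induction medium exposed 48 h, in duplicate, to 8-point half-log series from 100 uM in 0.5% DMSO. HIF1A mRNA measured by TaqMan qRT-PCR, normalized to ACTB/GAPDH/POLR2A, fitted bidirectionally versus DMSO.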

Read-out in experiment [17]: 3-Hydroxy-3-Methylglutaryl-CoA Synthase 2 (HMGCS2), HMGCS2 (gene 3158)
The experiment can be described thus: LTEA_HepaRG_HMGCS2: Life Technologies and Expression Analysis (LTEA) Assay for 3-Hydroxy-3-Methylglutaryl-CoA Synthase 2 (HMGCS2) using HepaRG (AID 2283504). In outline:
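Expression of HMGCS2 in human HepaRG liver cells is measured by qRT-PCR 48 h after dosing (highest 100 uM, half-log series, 0.5% DMSO). Values come from bidirectional concentration-response fitting with DMSO as baseline.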

Read-out in experiment [18]: HGF (gene 3082)
Description: LTEA_HepaRG_HGF: Life Technologies and Expression Analysis (LTEA) Assay for Hepatocyte Growth Facto (HGF) using HepaRG (AID 2283505). In outline: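 Gain or loss of HGF mRNA in human HepaRG liver cells after 48 h chemical exposure; eight concentrations up to 100 uM with 0.5% DMSO vehicle, quantified by TaqMan qRT-PCR.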

Read-out in experiment [19]: Glutamate-cysteine ligase catalytic (GCLC), GCLC (gene 2729)
The experiment can be described thus: LTEA_HepaRG_GCLC: Life Technologies and Expression Analysis (LTEA) Assay for Glutamate-cysteine ligase catalytic (GCLC) using HepaRG (AID 2283498). In outline: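 Read-out is GCLC transcript level by Fluidigm-based TaqMan qRT-PCR, normalized to three housekeeping genes and fitted in both directions relative to 0.5% DMSO. Human HepaRG cells received chemicals for 48 h, up to 100 uM.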

Read-out in experiment [20]: Glutathione S-transferase M3 (GSTM3), GSTM3 (gene 2947)
Description: LTEA_HepaRG_GSTM3: Life Technologies and Expression Analysis (LTEA) Assay for Glutathione S-transferase M3 (GSTM3) using HepaRG (AID 2283501). In outline: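 Changes in GSTM3 expression, an oxidative-stress marker, were scored by bidirectional curve fitting against 0.5% DMSO vehicle. Human HepaRG cultures received chemicals for 48 h in duplicate, highest concentration 100 uM with half-log dilutions.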

For orientation: AC50 means the concentration giving half of the maximal activity seen.

The source made the active and inactive calls. How the source made its calls: active means hit-call score of the fitted dose curve at least 0.9, where 1 is the maximum; inactive means score below 0.9.

Sequence of Cytochrome P450 3A4 (Homo sapiens) (P08684 whole entry, looked up): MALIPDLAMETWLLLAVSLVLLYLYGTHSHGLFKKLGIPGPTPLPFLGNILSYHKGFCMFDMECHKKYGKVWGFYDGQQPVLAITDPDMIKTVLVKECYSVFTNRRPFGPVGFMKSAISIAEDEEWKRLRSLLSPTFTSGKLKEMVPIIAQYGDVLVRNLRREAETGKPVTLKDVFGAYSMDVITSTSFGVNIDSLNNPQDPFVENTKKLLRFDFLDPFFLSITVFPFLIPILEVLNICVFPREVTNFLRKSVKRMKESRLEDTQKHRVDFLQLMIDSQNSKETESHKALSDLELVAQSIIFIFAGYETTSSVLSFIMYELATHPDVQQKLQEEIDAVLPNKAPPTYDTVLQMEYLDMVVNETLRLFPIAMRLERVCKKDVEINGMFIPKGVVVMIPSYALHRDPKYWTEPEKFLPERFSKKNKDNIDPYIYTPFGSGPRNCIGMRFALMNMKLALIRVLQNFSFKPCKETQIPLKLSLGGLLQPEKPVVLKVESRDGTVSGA
Sequence of Hypoxia-inducible factor 1-alpha (Homo sapiens) (Q16665 whole entry, looked up): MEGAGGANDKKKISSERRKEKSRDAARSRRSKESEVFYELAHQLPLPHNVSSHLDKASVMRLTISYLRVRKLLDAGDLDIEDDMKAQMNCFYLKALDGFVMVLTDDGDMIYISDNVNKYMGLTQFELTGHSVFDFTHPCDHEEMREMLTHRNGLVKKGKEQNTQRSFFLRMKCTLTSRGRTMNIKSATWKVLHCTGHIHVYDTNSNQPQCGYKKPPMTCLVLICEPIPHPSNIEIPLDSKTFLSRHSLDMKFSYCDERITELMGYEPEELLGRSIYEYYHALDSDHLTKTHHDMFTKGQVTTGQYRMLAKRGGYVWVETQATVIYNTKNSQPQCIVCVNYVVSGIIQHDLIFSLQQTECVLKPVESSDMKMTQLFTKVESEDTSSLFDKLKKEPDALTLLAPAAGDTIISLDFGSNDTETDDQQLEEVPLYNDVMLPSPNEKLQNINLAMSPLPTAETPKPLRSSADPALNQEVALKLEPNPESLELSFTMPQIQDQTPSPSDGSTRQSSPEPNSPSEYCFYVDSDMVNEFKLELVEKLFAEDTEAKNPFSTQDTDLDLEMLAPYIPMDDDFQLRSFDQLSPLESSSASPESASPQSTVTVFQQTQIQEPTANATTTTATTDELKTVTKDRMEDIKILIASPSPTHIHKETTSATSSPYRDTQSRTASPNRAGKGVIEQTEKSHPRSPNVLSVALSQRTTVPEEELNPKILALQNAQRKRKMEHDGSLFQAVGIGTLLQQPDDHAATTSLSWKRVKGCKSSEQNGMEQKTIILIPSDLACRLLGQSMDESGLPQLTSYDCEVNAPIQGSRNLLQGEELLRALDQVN
Sequence of Cytochrome P450 3A7 (Homo sapiens) (P24462 whole entry, looked up): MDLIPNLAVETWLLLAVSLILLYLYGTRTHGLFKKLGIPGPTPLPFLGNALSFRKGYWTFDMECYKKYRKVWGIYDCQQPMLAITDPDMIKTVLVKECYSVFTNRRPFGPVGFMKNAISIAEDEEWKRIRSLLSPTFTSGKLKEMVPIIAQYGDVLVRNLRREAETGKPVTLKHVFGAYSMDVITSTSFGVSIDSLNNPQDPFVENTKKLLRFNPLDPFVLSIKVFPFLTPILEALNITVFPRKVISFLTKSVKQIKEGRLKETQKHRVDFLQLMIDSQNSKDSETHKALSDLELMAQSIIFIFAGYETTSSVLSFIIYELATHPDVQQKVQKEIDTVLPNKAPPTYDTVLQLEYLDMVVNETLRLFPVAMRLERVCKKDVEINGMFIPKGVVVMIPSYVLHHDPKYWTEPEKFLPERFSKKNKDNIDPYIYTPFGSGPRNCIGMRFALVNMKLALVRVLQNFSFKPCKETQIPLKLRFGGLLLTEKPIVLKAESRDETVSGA

As for `CCOC(=O)C(O)(c1ccc(Cl)cc1)c1ccc(Cl)cc1`, the AC50 in experiment [1] is 20.4 µM (active); in experiment [7] it was 50 µM (active); in experiment [10], 50 µM (active). Further, the call in experiment [2], in experiment [3], in experiment [4], in experiment [5], in [6] and in experiment [8] was inactive. Also, the compound was classed as inactive in experiment [9], in experiment [11], in experiment [12], in experiment [13], in experiment [14] and in experiment [15]. The result in experiment [16], in experiment [17] and in [18] was inactive.
In the case of `CCCCCCCCCc1ccc(O)cc1`, the AC50 in [1] was 33.5 µM (active); in experiment [9] it was 50 µM (active); in [10], 31.9 µM (active); in experiment [17], 50 µM (active). Besides, the result in experiment [2], in experiment [3], in experiment [4], in [5], in experiment [6] and in [7] was inactive. The outcome in experiment [8], in experiment [11], in experiment [12], in experiment [19], in experiment [14] and in experiment [15] was inactive. Besides, the compound was classed as inactive in [16] and in experiment [18].
`O=NN(c1ccccc1)c1ccccc1`: the AC50 in experiment [1] and in experiment [10] was 50 µM (active) throughout. In addition, the result in experiment [2], in experiment [3], in [4], in experiment [5], in experiment [6] and in experiment [7] was inactive. In addition, the outcome in experiment [8], in experiment [9], in [11], in experiment [12], in experiment [19] and in [14] was inactive. Further, the compound was classed as inactive in experiment [20], in experiment [15], in experiment [16], in [17] and in experiment [18].
